Measurements: ChEMBL document CHEMBL3988442, “University of Dundee, Small-Polar-MMV Screening Library” (2021)

Columns and labels:
[1] = biological target: T1, Aspartate--tRNA(Asp/Asn) ligase (Mycobacterium tuberculosis (strain ATCC 25618 / H37Rv)) (UniProt P9WFW3); assay: Assay for Asp RNA synthetase-1 from Mycobacterium tuberculosis; format: functional; parameters: scale not given: direction of the effect not stated beside the values; conditions: 30 µM; note: in the data most compounds retested in dose-response had high values
T1 sequence (whole entry): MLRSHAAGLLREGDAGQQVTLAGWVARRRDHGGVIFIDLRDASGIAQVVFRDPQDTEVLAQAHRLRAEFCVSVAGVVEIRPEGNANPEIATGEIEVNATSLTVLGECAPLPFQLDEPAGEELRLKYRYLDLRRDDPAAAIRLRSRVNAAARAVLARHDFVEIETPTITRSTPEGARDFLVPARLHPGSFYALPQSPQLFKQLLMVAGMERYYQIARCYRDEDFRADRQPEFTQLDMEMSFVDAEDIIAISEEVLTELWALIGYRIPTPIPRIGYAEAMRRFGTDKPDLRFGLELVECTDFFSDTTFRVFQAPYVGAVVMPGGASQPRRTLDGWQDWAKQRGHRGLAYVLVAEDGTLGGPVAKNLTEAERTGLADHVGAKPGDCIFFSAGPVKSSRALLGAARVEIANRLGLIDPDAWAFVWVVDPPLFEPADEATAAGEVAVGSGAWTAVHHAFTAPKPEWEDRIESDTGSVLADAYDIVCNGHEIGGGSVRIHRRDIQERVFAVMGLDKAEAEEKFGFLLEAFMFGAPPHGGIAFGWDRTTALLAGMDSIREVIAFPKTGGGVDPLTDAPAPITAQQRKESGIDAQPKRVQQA

[2] = biological target: Shiga toxin 2 (Escherichia coli O157:H7) (UniProt P09385+P09386); assay: E. coli 0.157:H7 Shiga Toxin SOP - stx2 screening assay; format: functional; parameters: scale not given: direction of the effect not stated beside the values; conditions: 30 µM

Compound | Percent Effect [1] [%] | Percent Effect [2] [%]
Cn1nnc2c1CCN(CC1CC1)C2COCc1ccccc1 (centres undefined) | 1.84 | 0.25
CCc1nc(C2CCCN2CC(=O)Nc2c(C)n[nH]c2C)no1 (centres undefined) | -2.31 | 2.91
CCN1C[C@H]2CCN(C(=O)NC3CCCC3)CC[C@H]2S1(=O)=O | -0.232 | -57.6
Cc1nc(C)c2c(n1)CCN(C(=O)CC1CC1)CC2 | -2.64 | -5.99
CCc1nnc2n1CCN(Cc1csc(-c3ccsc3)n1)C2 | 1.89 | -7.29
CC(C)CCN1CCN(Cc2nc(C3CC3)no2)CC1 | 0.0141 | -32
Cc1cc(C(=O)N2CCc3ncc(CN4CCOCC4)n3CC2)no1 | -4.02 | -7.88
CCc1nc(CN2CCCN(C(=O)CCc3ccco3)CC2)cs1 | -4.26 | -71.2
O=C(c1coc(COc2cccc(F)c2)n1)N1CC[C@H](O)[C@@H](O)C1 | 2.06 | 11.7
CCn1cnnc1CNC(=O)NC(C)C(C)C (centres undefined) | -2.43 | 7.89
CCC(C)(C)NC(=O)CN(C)C(c1cccc(F)c1)c1ccccn1 (centres undefined) | -1.18 | 15.1
CNC(=O)[C@@]12CCC3(CCN(C(C)=O)CC3)[C@@H]1CN(S(C)(=O)=O)C2 | -0.917 | -15.9
COC[C@@H]1CC[C@H]2[C@H](CCN2S(=O)(=O)c2ccc(F)cc2)O1 | 8.74 | -4.21
CCc1csc(C2CCCN(C(=O)c3ccnc(N(C)C)c3)C2)n1 (centres undefined) | 1.86 | -14.7
CCOc1ccnc(N2CCN(C(=O)C(C)(C)C#N)CC2)n1 | 4.55 | 37.3
c1csc(-c2nc(CN3CCOC(Cn4cncn4)C3)co2)c1 (centres undefined) | 21.8 | 19.9
O=C(c1cscn1)N1C[C@@H]2[C@@H](C1)OCC(=O)N2CC1CCCC1 | 4.1 | -48.6
c1coc(-c2nnc(CN3CCCC(CN4CCCCCC4)C3)o2)c1 (centres undefined) | 2.88 | -14.6
Cc1cnc(CNC(=O)NCc2cccnc2N(C)C)s1 | -2.25 | -0.447

Compound | Percent Effect [1] [%] | Percent Effect [2] [%]
Cn1ccnc1-c1cccc(NC(=O)NCCCO)c1 | -2.56 | -54.8
CNC(=O)Cc1ccc(NC(=O)NC(C)C(C)C)cc1 (centres undefined) | -6.08 | -0.988
CC(C)CC(=O)N1CCc2nc(N3CCOCC3)nc(NC(C)C)c2C1 | -3.63 | 6.88
Cc1nc(C)n(CC2CCCN2Cc2cn3ccsc3n2)n1 (centres undefined) | 1.75 | -76
CCN(C)c1ncnc2c1CCN(C(=O)N1CCCC1)CC2 | 9 | -30.9
Cc1[nH]/c(=N\C(=O)c2csc(NC3CC3)n2)sc1C | -4.09 | 7.35
Cc1c(C(=O)NC(C)C(C)C)nnn1-c1cccc2c1CCN(C)C2 (centres undefined) | 2.19 | 3.53
CC(C)c1nc(C2CCCN(C(=O)c3ccc4nccn4c3)C2)no1 (centres undefined) | 4.61 | 29.2
Cc1cccnc1NC(=O)NCc1ccc(N2CCNC(=O)C2)cc1 | 5.31 | -63.3
Cc1ccc(-c2nnc(SCC(=O)O)n2-c2ccc(C)cc2)cc1 | 0.544 | -4.96
Cc1nn(C(C)C)c(C)c1NC(=O)c1ccccc1 | 1.73 | -4.81
Cc1cnc(C(=O)N2C[C@@H]3CN(CC4CCCC4)CCO[C@@H]3C2)cn1 | -4.04 | -21.5
CN(Cc1ncc(-c2ccccc2)o1)CC1CCCN1c1cccnn1 (centres undefined) | 0.259 | 5.15
CN(C)Cc1nn(C)c2c1CCN(S(=O)(=O)c1cccs1)C2 | 3.37 | -17.1
CCc1c(C(=O)NCC2CCS(=O)(=O)C2)cnn1-c1ccc(C)cc1 (centres undefined) | -1.8 | -0.796
CCc1ccc(C2CCCCCN2Cc2nc(CCOC)no2)o1 (centres undefined) | 10.6 | -30.6
O=C(NCCn1ccc(-c2ccccn2)n1)C1CC1 | 2.14 | -6.67
CCn1cc(CN2CCC(c3nnc(CN(C)C)n3CC)CC2)cn1 | -2.35 | -57.2
CC(NCC1=Cc2cc(Cl)ccc2OC1)c1nnc2n1CCCC2 (centres undefined) | 1.06 | -9.58

Compound | Percent Effect [1] [%] | Percent Effect [2] [%]
Cc1nn(C)c(C)c1NC(=O)CN1CCCC1c1noc(C2CC2)n1 (centres undefined) | 5.58 | -27.4
CC(=O)Nc1nc(C2CCN(C(=O)c3cccnc3)CC2)cs1 | -8.57 | -3.89
NC(=O)c1cc(C2CCCN(CCc3ccccn3)C2)n[nH]1 (centres undefined) | -0.833 | -5.89
Cc1cc(C(=O)NC2CCc3nc(C)cn3C2)[nH]n1 (centres undefined) | -3.72 | -2.92
O=C([C@H]1CCCO1)N1CCCC2(CCN(Cc3ccncc3)C2=O)C1 (some centres undefined) | 3.8 | -9.24
CCOc1ccnc(N2CCN(C(=O)c3cccnc3O)CC2)n1 | -5.14 | 6.95
CNC(=O)[C@H]1CO[C@H]2CCN(Cc3ccc4ccccc4n3)C[C@H]2C1 | 2.46 | -3.36
Cc1cc(NC(=O)NCCc2ccsc2)n(C)n1 | -9.16 | -21.1
CNc1nc(CNC(=O)Nc2ccccc2SC)cs1 | -0.278 | 22.5
CCn1c(C(=O)N2CCN(CC(C)O)CC2)cc2ccccc21 (centres undefined) | -4.64 | -48.2
CCOc1ccc(Cl)cc1CNCCCn1ccnc1 | 0.842 | -32.5
COC[C@@]12CCO[C@@H]1CCN(C(=O)COc1ccccc1OC)C2 | 4.72 | 19.5
O=C(CCNc1ncccn1)N1CCCC(n2ccnc2)C1 (centres undefined) | 1.03 | -9.67
Cc1ccccc1-c1cc(C(=O)N2CCn3c(C)nnc3C2)[nH]n1 | -2.28 | -13.5
Cc1n[nH]c(C2CN(C(=O)c3ccnc(C4CC4)n3)CCO2)n1 (centres undefined) | 1.3 | 28.6
COc1ncccc1CN1CCn2c(Cn3cncn3)cnc2C1 | -2.81 | -13.9
O=C(O)c1cc(S(=O)(=O)N2CCOc3ccccc32)ccc1F | -4.32 | -3.29
COCCOCC(=O)Nc1ccc(C)cc1F | -1.8 | 2.25
Cc1cnn(CC2CCCN2C(=O)CCCc2nc(C)no2)c1 (centres undefined) | -0.389 | -14.7
